Laboratory results from the supplement of paper PMC6555819.

Assays:
Test in all cases: PBM binding z-score (relative to random genomic background probes); higher = stronger binding; sequences stand for … in GC…GCGATTGACAGCGTAGAATGAAGG
[1] = test system: FXR:RXRa (NR concentration 270 nM, RXRa partner concentration 90 nM)
In short: (§1)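 Probes were double-stranded and carried 34-nt variable regions with direct-repeat seeds, single-nucleotide variants, half-site ablations and random human genomic background sequences, printed on custom Agilent 4×180K protein-binding microarrays. Arrays were incubated 1 h with ligand-free nuclear receptor dimers in PBS pH 7.4, 2% milk, 0.02% Triton X-100, 1 mM DTT, 0.2 mg/mL BSA and 0.4 mg/ml salmon testes DNA. Antibodies against each partner (one per run) detected binding, and scanned fluorescence was regression-normalized. Binding z-scores use the random background probes as reference.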

[2] = test system: LXRa:RXRa (NR concentration 270 nM, RXRa partner concentration 90 nM)
In short: as §1

[3] = test system: LXRa homodimer (NR concentration 270 nM)
In short: as §1

[4] = test system: LXRb:RXRa (NR concentration 270 nM, RXRa partner concentration 90 nM)
In short: as §1

[5] = test system: LXRb homodimer (NR concentration 270 nM)
In short: as §1

[6] = test system: PPARa:RXRa (NR concentration 270 nM, RXRa partner concentration 90 nM)
In short: as §1

[7] = test system: PPARg:RXRa (NR concentration 180 nM, RXRa partner concentration 90 nM)
In short: as §1

[8] = test system: PPARg:RXRa 270nM:90nM, anti-RXR (NR concentration 270 nM, RXRa partner concentration 90 nM)
In short: as §1

[9] = test system: PPARg:RXRa 30nM:10nM, anti-RXR (NR concentration 30 nM, RXRa partner concentration 10 nM)
In short: as §1

[10] = test system: PPARg:RXRa 90nM:30nM, anti-RXR (NR concentration 90 nM, RXRa partner concentration 30 nM)
In short: as §1

| Sequence | PBM binding z-score [1] | PBM binding z-score [2] | PBM binding z-score [3] | PBM binding z-score [4] | PBM binding z-score [5] | PBM binding z-score [6] | PBM binding z-score [7] | PBM binding z-score [8] | PBM binding z-score [9] | PBM binding z-score [10] |
| --- | --- | --- | --- | --- | --- | --- | --- | --- | --- | --- |
| GCTATTAGTTTAAAGGGCAACCGAATGATTCTCG | 0.917 | 1.13 | 0.643 | 1.42 | 0.922 | 2.44 | 2.98 | 4.5 | 2.59 | 4.67 |
| ATATGTAGGTTAGATGGGGTCATTCAGACTAGGC | 4.98 | 5.67 | 3.54 | 4.97 | 1.56 | 5.11 | 5.98 | 5.22 | 2.6 | 4.55 |
| TCATATAGGTAAAGGGGAAAGTCGAACGATATGA | 0.639 | 0.796 | -0.0838 | 0.901 | 0.0683 | 2.18 | 2.99 | 4.18 | 4.55 | 4.52 |
| GCTAGCAGGCCATTTGGGTCACTCCATGACGGGC | -0.16 | -0.308 | -0.39 | -0.515 | -0.772 | 0.964 | 0.542 | 0.345 | -0.692 | -0.372 |
| TAGCCCAGGTCATGGGCCAGTATACCACGCGAAC | 5.49 | 3.68 | 0.403 | 2.34 | -0.434 | 4.31 | 3.87 | 3.37 | 0.448 | 2.04 |
| AGAATGAGCTTAAGATCAGGGAAACAGAATACAT | -0.576 | -0.745 | -0.372 | -0.637 | -0.597 | -0.434 | 0.541 | -0.0832 | 0.137 | 0.036 |
| CCTACTGGGCCAGCAGGTCATTGATATCAACGTT | 0.852 | 0.958 | 0.496 | 1.21 | -0.78 | 2.51 | 2.26 | 2.84 | 1.09 | 2.63 |
| TCATATCGGTAAACAGGTGAAAGTCCGTAAGTTA | 0.957 | 0.857 | 0.341 | 0.799 | 0.0218 | 1.89 | 1.04 | 2.91 | 4.03 | 3.5 |
| AATACATGGTCATCGTAGGCCAGAGTACGCACAG | 0.0777 | 0.702 | 0.0647 | -0.141 | -0.0432 | 0.289 | 1.22 | 0.533 | 0.2 | 0.514 |
| AGAATGAGGTTACCAATGATCAGGGAAACGCTTG | 1.77 | 3.21 | -0.495 | 1.67 | -0.399 | 3.33 | 2.55 | 2.4 | 1.21 | 1.7 |
| ACTATTAGTTGACTAAGGGCAACCGATACGACGC | 0.232 | 0.474 | 0.168 | 0.518 | 0.478 | 0.573 | 1.06 | 0.728 | 0.0857 | 0.518 |
| TGAATTAGGTTAAAGATCAGGGAACGTGGCGTCG | 0.694 | 0.724 | 0.0716 | 0.548 | 0.342 | 4.09 | 6.76 | 7.47 | 5.99 | 8.06 |
| ATCTCTAGGTAAAGATAGTTCAGTGTATGCAAAT | 0.705 | 4.16 | 0.797 | 0.893 | 0.581 | 1.05 | 0.827 | 0.452 | 0.59 | 0.44 |
| ACTGACGGGTCAACGAGGTTATAGCACGCGTATA | 5.56 | 4.16 | 0.67 | 3.43 | 0.166 | 5.03 | 3.34 | 3.77 | 0.997 | 2.17 |
| TCTATTGGTTGATTAGGGCAACCGAAACAGCGGA | 0.575 | 0.37 | -0.105 | 0.525 | 0.775 | 0.817 | 0.0989 | 1.86 | 3.2 | 2.59 |
| CGTCAATGTTCAACTAAGGTAACGTAAAGCACGC | 0.964 | 0.0385 | 0.177 | 0.536 | 0.375 | 0.376 | 0.538 | -0.0311 | -0.0519 | 0.0418 |
| CCGAGTAGGTTATGGGGCATTCACGCAACGGTGA | 0.165 | 0.583 | -0.0835 | 0.908 | 0.284 | 2.27 | 3.48 | 4.67 | 2.32 | 4.69 |
| TGTCAAAGTTCAAAGGTAACGTCAGTATCCACAC | 7.51 | 6.72 | 4.98 | 4.84 | 1.79 | 5.79 | 8.85 | 7.88 | 5.71 | 7.79 |
| TCTCGGAGGACACGAAGGTCAGAGCCTTCCAGAG | 1.54 | 1.56 | -0.0178 | 1.35 | -0.905 | 2.1 | 0.565 | 1.76 | 2.02 | 1.7 |
